Source: PubChem BioAssay (National Center for Advancing Translational Sciences (NCATS))
Shown are actives, neighbours in structure and some others; about 3% of the full set was active somewhere.
VDR inhibitor = Inhibitors of the vitamin D receptor (VDR): qHTS. Vitamin D3 receptor (Homo sapiens), P11473. VDR-SRC2-3 peptide fluorescence polarization, 2 h. Potency, µM, for the others: max response, negative = inhibition, usual class: inhibitors. actives 0.93% (n = 400,000). AID 504847, 2011; further: on the % scale 0 is the no-effect control and ±100 the full control effect
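FP read-out; VDR + SRC2-3 coactivator peptide; 23 nl compound by pintool; 2 h RT incubation; reagents held at 4 deg C, protected from light.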
TSG101-PTAP inh = qHTS Assay for Iinhibitors of HIV-1 Budding by Blocking the Interaction of PTAP/TSG101; Tumor susceptibility gene 101 protein (Homo sapiens), Q99816; Fluorescence polarization, FITC-PTAP peptide / Tsg101 binding; Potency, µM (doses to about 115 µM), without a hit: top-dose activity change, negative = inhibition, usual class: inhibitors; 340,000 tested, under 10 active; AID 493005, 2010; active means well fitted inhibition curve with a large enough effect in the main read-out, with a control signal flat, not every such curve was filed as active; inconclusive means small, poorly fitted or top-dose-only effect, or effect the other way, or a change in a side signal; inactive means no such curve, though single readings can be large or run the other way; further: % of control where 0% means no effect
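Fluorescence polarization binding of Tsg101 binding domain (10 uM final) to FITC-labeled PTAP peptide (50 nM final) in HEPES pH 7.5 buffer with NaCl, Tween 20, EDTA, TCEP. Compounds added before peptide; binding 20 min at RT.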
PLK1 PBD block = qHTS for Inhibitors of PLK1-PDB (polo-like kinase 1 - polo-box domain): Primary Screen. Serine/threonine-protein kinase PLK1 (Homo sapiens), P53350. Plk1 PBD binding of FITC phosphopeptide, fluorescence polarization. Potency, µM, inactives show max response, negative = inhibition, most hits filed as inhibitors. actives 2.8% (n = 360,000). AID 720504, 2013; further: series mostly up to about 57 µM; on the % scale 0 is the no-effect control and ±100 the full control effect; nearly all actives have a fitted effect of over 65% in size
Target sequence (P53350 whole entry, looked up, the tested form may be a part): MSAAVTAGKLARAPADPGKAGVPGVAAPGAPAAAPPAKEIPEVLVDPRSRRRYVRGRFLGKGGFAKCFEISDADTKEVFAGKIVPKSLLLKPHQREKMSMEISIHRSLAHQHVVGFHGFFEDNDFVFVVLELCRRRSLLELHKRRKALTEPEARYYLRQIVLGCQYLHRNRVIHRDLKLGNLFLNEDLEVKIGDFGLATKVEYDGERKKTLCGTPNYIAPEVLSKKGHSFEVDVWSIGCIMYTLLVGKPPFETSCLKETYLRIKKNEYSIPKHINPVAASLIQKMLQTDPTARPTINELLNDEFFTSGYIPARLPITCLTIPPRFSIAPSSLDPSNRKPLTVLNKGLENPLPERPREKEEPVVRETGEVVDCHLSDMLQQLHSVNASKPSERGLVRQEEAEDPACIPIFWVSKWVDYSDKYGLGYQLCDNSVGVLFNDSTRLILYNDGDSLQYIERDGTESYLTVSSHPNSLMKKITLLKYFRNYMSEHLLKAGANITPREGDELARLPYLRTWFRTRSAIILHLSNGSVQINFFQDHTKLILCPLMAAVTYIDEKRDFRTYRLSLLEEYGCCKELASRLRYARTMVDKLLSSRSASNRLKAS
USP1 inh = Inhibitors of USP1/UAF1: Primary Screen | recombinant USP1/UAF1, Ub-Rhodamine cleavage fluorescence | Ubiquitin carboxyl-terminal hydrolase 1 (Homo sapiens), O94782 | Potency, µM (doses to about 57.1 µM), without a hit: top-dose activity change, negative = inhibition, actives largely listed as inhibitors | actives 0.23% (n = 390,000); further: on the % scale 0 is the no-effect control and ±100 the full control effect; nearly all actives have a fitted effect of over 60% in size
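USP1/UAF1 complex at 1 nM was preincubated with compound for 15 min at room temperature, then Ub-Rho substrate (150nM final) was added. Fluorescence (480/540 nm) was read kinetically, 6 reads every 60 seconds.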
GCN5L2 inh = qHTS Assay for Inhibitors of GCN5L2 | Histone acetyltransferase KAT2A (Homo sapiens), Q92830 | GCN5L2 HAT assay, ThioGlo1 CoA-SH fluorescence | Potency, µM (highest dose often 58.9 µM), for inactives: top-dose activity change, negative = inhibition, hits mostly inhibitors | actives 0.21% (n = 390,000) | AID 504327, 2011; further: on the % scale 0 is the no-effect control and ±100 the full control effect
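Fluorescence readout, Ex340nm/Em540nm: ThioGlo1 (50uM final) reacts with free CoA thiol released as 20nM GCN5L2 acetylates H3(1-25) peptide (75uM) using acetyl-CoA (70uM). Compound and enzyme sat 15 min beforehand; 20 min room-temperature reaction.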
The depositor's hits bear a star; u = inconclusive; x = not tested or not shown; [ ] = dose if it differs, or a comment. Unless noted, the call rests on the fitted dose curve; in most records, active means well fitted curve in the direction sought with a large enough effect; inconclusive means small, poorly fitted or top-dose-only effect, or another doubt; inactive means no such curve, though single readings can be large; an effect the other way counts as inactive or inconclusive. Potency means the concentration at half of the fitted maximal effect.

SMILES	VDR inhibitor	TSG101-PTAP inh	PLK1 PBD block	USP1 inh	GCN5L2 inh
C/C(=N\NC(=O)c1ccncc1)c1ccc(N2CCOCC2)cc1	-8%	-2%	-24%	5%	-1%
CC(=O)Nc1ccc(NC(=O)C2(C)CC2(Cl)Cl)cc1 (stereo unspecified)	79µM*	3%	21µM*	-6%	-1%
Cn1c(CS/C(N)=N/N=C/c2ccccc2)c(Br)c(=O)n1-c1ccccc1	50µM*	0%	24µM*	-1%	-16%
COc1ccc(Cc2nn3c(-c4cc(OC)c(OC)c(OC)c4)nnc3s2)cc1	-21%	-4%	24µM*	-24%	-8%
CC(C)c1ccc(/C=C(\C#N)c2nc(-c3ccc(O)cc3)cs2)cc1	0%	x	x	-24%	-9%
CC1(C(=O)NS(=O)(=O)c2ccc(Cl)s2)CCN1C(=O)Cc1ccc(Cl)cc1Cl (stereo unspecified)	x	x	-2%	x	x
O=C1/C(=C/c2cccc(Br)c2)SC(=S)N1/N=C/c1cc([N+](=O)[O-])ccc1O	u	-2%	19µM*	-17%	23%
S=C1NC(c2ccccc2)N2C(=S)NC(c3ccccc3)N12 (stereo unspecified)	u	-6%	u	-17%	28µM*
CN(C)C=NC(=O)c1ccc([N+](=O)[O-])c(CS(=O)(=O)c2ccc(Cl)cc2)c1	6%	-8%	-4%	-10%	-4%
O=C(Nc1nc(-c2ccccn2)cs1)c1cc(S(=O)(=O)N2CCOCC2)ccc1F	29%	-7%	u	-12%	-14%
N#Cc1nc(-c2cccs2)oc1NCCCN1CCOCC1	-4%	-1%	-8%	-16%	35µM*
CN(C)Cc1nc2ccccc2c(=O)n1Cc1nc(-c2cc3ccccc3o2)cs1	u	-1%	19µM*	-14%	-2%
Cc1ccc(NS(=O)(=O)c2ccc(NC(=O)C(C)Sc3ccc(Cl)cc3)cc2)c(C)c1 (stereo unspecified)	-18%	-7%	30µM*	-26%	-11%
CC(=O)/C(=C/c1ccccc1)C(=O)Nc1ccccc1C	22µM*	-7%	-21%	-7%	-6%
O=c1cc(-c2ccccc2)[nH]n1-c1ccccc1	6%	0%	6%	-32%	x
Cc1cccc(C)c1NC(=S)N(CCN(C)C)C(C)c1ccccn1 (stereo unspecified)	-3%	0%	2%	-5%	-1%
CCNc1ncc2nc(-c3cccs3)c(=O)n(Cc3cccs3)c2n1	-8%	x	x	x	-8%
COC(CN(C)C(=O)C1CCC(CNS(=O)(=O)c2ccccc2)CC1)OC (stereo unspecified)	-7%	-4%	-5%	-18%	-17%
O=C(Nc1ccc(C(=O)O)cc1)/C(=C\c1ccco1)NC(=O)c1ccc(Br)o1	-4%	-1%	30µM*	u	-12%
COc1cccc(C2C(C(=O)Nc3ccc(Cl)cc3)=C(C)Nc3c(C(=O)Nc4ccccc4)cnn32)c1OC (stereo unspecified)	0%	x	x	-17%	-10%
CN1/C(=N\O)c2cccc3cccc1c23	u	-7%	27µM*	-5%	-5%
CCOc1ccccc1CNS(=O)(=O)c1ccc2c(c1)oc(=O)n2C	-7%	-1%	27µM*	-19%	-8%
O=C1CC(c2ccccc2)CC(O)=C1C=Nc1ccccc1O (stereo unspecified)	5%	-4%	1%	-15%	3%
CCOC(=O)C1(c2ccccc2)SC(C(=O)OCC)(c2ccccc2)S1 (stereo unspecified)	x	x	21µM*	-19%	x
COc1ccc(CCNC(=O)c2nc3ncccn3n2)cc1OC	-3%	0%	24µM*	-7%	2%
SMILES	VDR inhibitor	TSG101-PTAP inh	PLK1 PBD block	USP1 inh	GCN5L2 inh
COCCCNC(=O)Cc1c(C)c2cc3c(cc2oc1=O)OC(C)(C)CC3	-10%	-2%	-5%	-14%	-6%
O=C(Cn1sc2ccccc2c1=O)Nc1ccc(Br)cc1	x	x	3µM*	-27%	x
CC(C)CCn1c(=O)c2sccc2n2c(CCCC(=O)NCc3ccc(F)cc3)nnc12	6%	x	x	-8%	-6%
NC(=O)c1csc(-c2ccncc2)n1	5%	-4%	-11%	0%	-1%
CS/C(=N/S(=O)(=O)c1ccc(C)cc1)c1ccccc1	-7%	0%	u	8%	-8%
CCn1c(-c2ccccc2)c[nH]c1=S	-16%	-3%	-3%	-14%	u
O=C(O)CCNc1cc(N2CCN(C(=O)c3ccco3)CC2)c2noc3c2c1C(=O)c1ccccc1-3	u	u	49%	14µM*	-15%
CCC(CC)C(=O)Nc1ccc2nc(SCC(=O)N3CCCC3)sc2c1	2%	x	x	-16%	-6%
CN(C(=O)CSc1nc2ccccc2o1)C1CCS(=O)(=O)C1 (stereo unspecified)	-10%	-1%	-12%	-4%	-7%
CCOC(=O)c1noc2ncnc(N3CCN(c4cccc(C(F)(F)F)c4)CC3)c12	7%	x	x	-25%	-15%
COc1ccc(-c2cc(C(F)(F)F)nc(SCc3cccc(C(=O)O)c3)n2)cc1	-20%	-8%	21µM*	-4%	-6%
COc1cccc(C(=O)NCC(=O)OCc2cc(=O)n3nc(C)sc3n2)c1	8%	x	x	7%	-7%
N#CCN1CCC(c2cc(-c3ccco3)n[nH]2)CC1	-22%	-6%	30µM*	-9%	0%
COc1ccccc1N1CCN(C(=O)c2cnn(-c3cccc(Cl)c3)c2C2CCN(C(=O)OC(C)(C)C)CC2)CC1	-2%	x	x	-20%	-7%
O=C(CCCOc1ccc(Cl)cc1Cl)N/N=C/c1ccc(Cl)cc1	u	-6%	15µM*	-7%	-5%
CCNc1cc(O)ccc1C	79µM*	-10%	-16%	u	-8%
COc1ccc(CCN2C(=O)C3C4CC(C5C(C(=O)N/N=C\c6ccc(Cl)cc6)=NOC45)C3C2=O)cc1OC (stereo unspecified)	9%	-4%	-6%	-10%	-3%
c1ccc(CNc2nc(-c3cccs3)nc3ccccc23)cc1	4%	1%	-1%	u	-5%
O=C1c2c(O)cccc2C(C2OC(CO)[C@@H](O)[C@H](O)[C@H]2O)c2cc(CO)cc(O)c21 (stereo partly specified)	7%	-9%	u	-18%	-21%
O=C1C=CC2=C3c4cc(O)c(O)cc4C[C@@]3(O)COC2=C1	11µM*	x	x	x	x
O=C(C=Cc1ccccc1)c1cccs1	56µM*	-1%	-16%	-25%	x
Cc1ccc(Cn2c(CNC(=O)c3ccc(Cl)c([N+](=O)[O-])c3)nc3cccnc32)cc1	6%	x	x	-4%	u
O=C(COc1ccc2ccccc2c1)NCCNC(=O)COc1ccc2ccccc2c1	6%	-5%	-1%	-2%	-21%[0.501 µM]
